From PubChem BioAssay
KB-V1 cytotox: qHTS assay for MDR1-selective chemotherapeutics: Primary screen using the drug-selected MDR subline cells KB-V1 | KB-V1 MDR cells viability, CellTiter-Glo, 72 h | Potency, µM (doses to about 46.1 µM), actives largely listed as cytotoxic | 3.4% of 400,000 active | AID 1347076, 2019; further: nearly all actives have a fitted effect of over 60% in size
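qHTS viability screen in drug-selected KB-V1 MDR cells: 72 h compound treatment at 37 degrees C, ATP luminescence end point.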
SW480 rerep: A quantitative high throughput screen for small molecules that induce DNA re-replication in SW480 colon adenocarcinoma cells. Potency, µM (titrated, usually from 46.1 µM), most hits filed as activators. SW480 DNA re-replication, Hoechst DNA content imaging, 48 h. AID 624297, 2012. 1.8% of 340,000 active; further: nearly all actives have a fitted effect of over 55% in size
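Image-based DNA-content assay: after two days of treatment, nuclei were labelled with the DNA dye Hoechst and imaged, and hits were compounds raising the count of nuclei showing high fluorescence intensity.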
KB-3-1 tox: qHTS assay for MDR1-selective chemotherapeutics: Primary screen using the parental adenocarcinoma cell KB-3-1; KB-3-1 viability, CellTiter-Glo ATP luminescence, 72 h; Potency, µM (highest dose often 46.1 µM), most hits filed as cytotoxic; 1.4% of 400,000 active; further: nearly all actives have a fitted effect of over 60% in size
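Cytotoxicity measured as CellTiter-Glo luminescence after 72 h at 37 C. Compound titrations were pinned onto drug-naive KB-3-1 parental adenocarcinoma cells grown in DMEM with 10% FBS, and normalized data fitted to concentration-response curves.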
IL-1B inflam inh: qHTS for Inhibitors of Inflammasome Signaling: IL-1-beta AlphaLISA Primary Screen; THP-1 LPS/ATP IL-1B secretion, AlphaLISA, 16 h; active compounds read low; activity change, % at 57.5 µM; 4.7% of 360,000 active; in the data active means activity change below about -50%; inconclusive means mostly about -30% to -49%
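THP-1 cells pretreated 1 hr with compounds (up to 57.5 uM final), then stimulated with LPS (250 ng/mL final) plus ATP (1.25 mM final); secreted IL-1B measured by AlphaLISA after 16 hr, decreased signal indicating inhibition.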
MCF10A rereplic: A quantitative high throughput screen for small molecules that induce DNA re-replication in MCF 10a normal breast cells. Potency, µM (doses to about 46.1 µM), usual class: activators. MCF 10A DNA re-replication, Hoechst nuclear intensity, 48 h. 2.9% of 350,000 active. AID 624296, 2012; further: nearly all actives have a fitted effect of over 50% in size
Large screens that a line does not name were inactive; ! = not active in a repeat. Only some compounds are listed: those with a hit (about 9.9% of all), similar ones and a draw of the others. Unless noted, the call rests on the fitted dose curve; in most records, active means well fitted curve in the direction sought with a large enough effect; inconclusive means small, poorly fitted or top-dose-only effect, or another doubt; inactive means no such curve, though single readings can be large; an effect the other way counts as inactive or inconclusive.

COc1ccc(C(=O)NNC(=O)CN2CCC(n3nnc4cc(C(F)(F)F)ccc43)CC2)cc1	none
COc1ccc(-c2cc(=O)c3cc(OC)ccc3o2)cc1	none
O=C1C2C3CC(C(Br)C3Br)C2C(=O)N1c1nccs1 (stereo not drawn)	none
O=C(NCC1CCCCC1)c1cc2ccccc2cc1O	SW480 rerep inconclusive, KB-3-1 tox inconclusive, IL-1B inflam inh -88, MCF10A rereplic 18µM
O=C1C=CC(=O)N1Cc1ccccc1	SW480 rerep inconclusive, KB-3-1 tox inconclusive, IL-1B inflam inh -73, MCF10A rereplic inconclusive
COC(=O)c1ccc(CNC(=O)c2ccc3c(c2)S(=O)(=O)N=C2CCCCCN23)cc1	none
O=C(Nc1nccs1)c1c(O)c2c([nH]c1=O)CCCC2	none
CCCCn1nnnc1C(c1cc2ccccc2o1)N1CCCCC1 (stereo not drawn)	KB-3-1 tox inconclusive (no result: SW480 rerep, MCF10A rereplic)
N#C/C(=C/c1ccc2c(c1)OCO2)C(=O)NCCc1c[nH]c2ccccc12	KB-V1 cytotox 15µM, SW480 rerep inconclusive, MCF10A rereplic inconclusive
COc1ccccc1NC(=O)COC(=O)C1CC2CCCC(C1)C2=O (stereo not drawn)	none
C/C=C/c1ccc(OCC(=O)Nc2ccc(C(N)=O)cc2)c(OC)c1	KB-V1 cytotox inconclusive, MCF10A rereplic inconclusive
Cc1ccccc1NC(=O)N1CCCC(c2nc(-c3ccc(C(C)C)cc3)no2)C1 (stereo not drawn)	KB-3-1 tox 18.4µM, IL-1B inflam inh -76.5, MCF10A rereplic 14.6µM
COc1ccc(OC)c(CN(CCN2CCOCC2)C(=O)Nc2ccccc2)c1	KB-V1 cytotox inconclusive, MCF10A rereplic inconclusive
Clc1ccccc1-c1nn2c(-c3ccncc3)nnc2s1	KB-V1 cytotox inconclusive, IL-1B inflam inh -67
CN(C)c1ccc(-c2ccnc3c2CC(C)(C(=O)NCc2cccs2)O3)cc1 (stereo not drawn)	KB-3-1 tox inconclusive (no result: SW480 rerep, MCF10A rereplic)
CC1CCN(C(=O)c2cc3nc(-c4ccccc4)cc(-c4ccccc4)n3n2)CC1	IL-1B inflam inh -55, MCF10A rereplic 16µM
Clc1ccc2oc3c(Cl)ncnc3c2c1	SW480 rerep inconclusive, IL-1B inflam inh -100.6, MCF10A rereplic inconclusive
O=[N+]([O-])c1ccc(NN=Cc2ccc(O)cc2O)nc1	KB-V1 cytotox inconclusive, SW480 rerep inconclusive, KB-3-1 tox inconclusive, MCF10A rereplic inconclusive
CC(C)Oc1ccc(CNC(=O)CC(c2ccccc2)c2cc(Cl)ccc2O)cc1 (stereo not drawn)	KB-V1 cytotox 23µM, IL-1B inflam inh inconclusive, MCF10A rereplic inconclusive
COc1ccc(CCN2CCC(CNC(=O)c3cnn(-c4ccccc4)c3C3CCN(C(=O)OC(C)(C)C)CC3)CC2)cc1	KB-V1 cytotox inconclusive, KB-3-1 tox 16µM (no result: SW480 rerep, IL-1B inflam inh, MCF10A rereplic)
Cc1ccc(NC(=O)CN2C(=O)c3ccccc3S2(=O)=O)cc1C	MCF10A rereplic inconclusive
O=C(Nc1nc2ccccc2s1)c1cc(-c2ccco2)nc2ccccc12	KB-V1 cytotox inconclusive, SW480 rerep inconclusive, KB-3-1 tox inconclusive, MCF10A rereplic inconclusive
CCn1cc(CN2CCCC(CO)(Cc3ccc(F)cc3)C2)c2ccccc21 (stereo not drawn)	IL-1B inflam inh -65
C[C@@]12C(=O)Nc3cc(F)c(F)cc3C(=O)N1[C@H]1c3cc(Cl)ccc3OC[C@@H]1[C@@H]2c1ccccc1	SW480 rerep inconclusive, KB-3-1 tox inconclusive
COc1ccc(OC)c(CN(CCN2CCOCC2)C(=O)Nc2cccc(Cl)c2)c1	KB-V1 cytotox 3.66µM
COc1ccc(C(=O)Nc2ccc(N3CCN(C(=O)c4cccs4)CC3)cc2)cc1Br	SW480 rerep inconclusive, MCF10A rereplic 18µM
